# Hits are enriched below; roughly 2.4% of the tested compounds scored in any of these assays.
# Mito fusion act: blocks mitochondrial division or promotes mitochondrial fusion; 320,000 compounds, 0.23% hits; Potency, µM (top dose mostly 46.1 µM), without a hit: top-dose growth rescue (activation), actives largely listed as activators; S. cerevisiae fusion-defective mutant growth rescue, CellTiterGlo 48 h; note: % of control where 0% means no effect; nearly all actives have a fitted effect of over 45% in size
#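 Read-out: ATP-based luminescence (CellTiterGlo, 10 min ambient) reporting growth of fusion-defective ts yeast after 48 hours at 37C on glycerol/ethanol YPEG medium in the presence of compound.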
# Abeta rescue: compounds reversing amyloid beta toxicity in yeast; yeast expressing A-beta42, growth rescue, OD600, 48 h; response scale: 0% DMSO, 100% iron-clioquinol control; Potency, µM (top dose mostly 46.1 µM), usual class: activators; 410,000 compounds, 0.063% hits; AID 1347071; note: nearly all actives have a fitted effect of over 55% in size
#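 Growth rescue measured by 600 nm absorbance after 48 h yeast culture at 30 C with compound. Values normalized between DMSO and an equimolar ferric chloride plus clioquinol control.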
# TDP43 rescue: rescues yeast growth from TDP-43 toxicity. AID 652104. TDP-43 expressing yeast growth rescue, BacTiter-Glo, 24 h. 410,000 compounds, 1.8% hits. Potency, µM (series often up to 46.1 µM), for inactives: top-dose growth rescue (activation), most hits filed as activators; note: % of control where 0% means no effect; nearly all actives have a fitted effect of over 50% in size
#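 Galactose-induced TDP-43 yeast, OD600=0.02, compound pinned; 24 hr, 30 deg C; BacTiter-Glo luminescence for growth. Inhibitors of TDP-43 toxicity read as activators.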
# aSyn yeast inh: rescues yeast growth from alpha-synuclein toxicity; Yeast expressing alpha-synuclein, growth rescue, BacTiter-Glo, 24 h; AID 652106; Potency, µM (top dose mostly 46.1 µM), for the others: at the highest dose growth rescue (activation), most hits filed as activators; 370,000 compounds, 0.14% hits; note: % of control where 0% means no effect; nearly all actives have a fitted effect of over 65% in size
#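 Rescue of yeast growth: cells expressing toxic alpha-synuclein, induced in galactose at OD600 0.02, incubated with compound 24 h at 30 C. ATP luminescence quantified growth; inhibitors of toxicity appear as activators.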
# FUS suppressor: rescues growth of FUS-expressing yeast; 390,000 compounds, 0.24% hits; S. cerevisiae FUS-expressing, growth rescue, OD600, 24 h; Potency, µM (doses to about 76.6 µM), most hits filed as activators;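 note: plate controls were DMSO vehicle for no effect and reference control for full effect; nearly all actives have a fitted effect of over 55% in size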
#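 Toxicity suppression screen in FUS-yeast. Cells induced with 2% galactose, starting OD 0.005, treated 24hr at 30C with compounds at multiple final concentrations; growth by OD600.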
# A-T KAP1 phos: potential ataxia-telangiectasia treatment; 320,000 compounds, 0.19% hits; Potency, µM (series often up to 57.5 µM), for the others: at the top dose activation, hits mostly activators; F2112 A-T fibroblasts, KAP-1 phosphorylation AlphaLISA; neocarzinostatin DNA damage 30 min before lysis; note: % of control where 0% means no effect; nearly all actives have a fitted effect of over 45% in size
#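 hTERT-immortalized A-T patient fibroblasts (F2112), 500 cells/well in OPTI-MEM, 1% FBS, got compounds for 60 min, then NCS for 30 min at 37C. Lysates were then assayed for phospho-KAP-1 by AlphaLISA (anti-pKAP1 donor, anti-KAP1 acceptor beads), 6 hr at 25C.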
# An asterisk follows results filed as active; i = inactive; ? = inconclusive; . = no result shown. Calls come from the whole dose curve; as a rule, active = well fitted curve in the direction sought with a large enough effect; inconclusive = small, poorly fitted or top-dose-only effect, or another doubt; inactive = no such curve, though single readings can be large; an effect the other way counts as inactive or inconclusive. Potency is the fitted concentration of half-maximal effect.
SMILES,Mito fusion act,Abeta rescue,TDP43 rescue,aSyn yeast inh,FUS suppressor,A-T KAP1 phos
Cc1ccc(/C=N/Nc2nc(C(C)(C)C)cs2)o1,1%,i,13%,1%,i,1%
O=C(CCCc1ccccc1)Nc1ccccc1[N+](=O)[O-],3%,i,11µM*,23%,i,3%
CC[C@@]1(c2ccccc2OC)C(=O)N(C(=O)OC)N1C(=O)OC,1%,i,15%,1%,i,-4%
CCOC(=O)CSc1c(-c2cccs2)[nH]c2ccccc12,14µM*,?,16µM*,4%,i,18%
CCOC(=O)C(=Cc1ccc(N(C)C)cc1)C(=O)c1ccccc1,.,i,0%,-14%,i,.
COc1cc2nc(N3CCCCC3)nc(NC3CCN(Cc4ccccc4)CC3)c2cc1OC,.,.,.,-2%,.,.
O=C(Nc1ccc(Nc2ccccc2)cc1)c1ccc(Cl)cc1,.,i,5%,11%,i,.
C/C(=N/NC(=O)c1cccnc1)c1cccc(O)c1,.,.,.,.,i,.
COc1ccc(S(=O)(=O)NCCc2sc(-c3ccccc3)nc2C)cc1F,.,i,22µM*,5%,i,.
CCOc1cccc(C(=O)N/N=C/c2coc3ccccc3c2=O)c1,-2%,i,22µM*,1%,i,0%
COc1ccccc1C(=O)NS(=O)(=O)c1ccc(C)cc1,.,i,18µM*,?,i,9%
CC(=O)c1cccc(NC(=O)c2nc(-c3ccc(C)cc3)n3c2CCCCC3)c1,.,i,20µM*,2%,?,.
Cc1cccc(NC(=O)CC2C(=O)OCCN2Cc2ccccc2)c1 (stereo not drawn),.,i,14µM*,.,i,.
O=C1c2[nH]nc(-c3ccccc3O)c2C(c2ccc(F)cc2)N1Cc1ccco1 (stereo not drawn),11%,i,27%,5%,45µM*,-4%
CCOc1ccccc1NC(=O)CSc1ccccc1,0%,i,14µM*,3%,i,-5%
CC(C)C1Nc2ccc(C(=O)O)cc2C2C=CCC21 (stereo not drawn),3%,i,18µM*,-1%,i,11%
O=C(c1cc(F)ccc1F)N1CCC(Oc2cccnc2)CC1,.,.,.,.,i,.
O=C(Nc1nc(-c2cccs2)cs1)c1ccc(Cl)cc1,?,i,35µM*,-33%,i,7%
C[C@H](NS(=O)(=O)OCC(Cl)(Cl)Cl)C1CC1c1ccccc1 (stereo partly drawn),6%,i,22µM*,-4%,i,6%
COc1cc2nc(N3CCCCC3)nc(NC3CCN(C)CC3)c2cc1OC,.,.,.,-1%,.,.
CC(=O)c1cc(-c2ccc(-c3ccccc3)c(F)c2)c(=O)n2c1CCC2,.,.,.,.,i,.
Cc1nc(N2CCOCC2)c2c(C(=O)N3CCN(c4ccccc4F)CC3)c(C)oc2n1,.,i,23%,.,i,.
N#CCc1ccc(OC[C@@H](O)CN2CCC(C(O)(c3ccccc3)c3ccccc3)CC2)cc1,.,.,.,.,i,.
CCn1nc(C)c(CNC(=O)c2cc(COc3ccc(F)cc3Cl)on2)c1C,4%,i,?,2%,?,1.6µM*
COc1cccc(NC(=O)c2cnn(-c3ccccc3)c2C)c1,-8%,i,20µM*,3%,i,7%
SMILES,Mito fusion act,Abeta rescue,TDP43 rescue,aSyn yeast inh,FUS suppressor,A-T KAP1 phos
OC(COc1ccccc1)Cn1c2ccccc2c2ccccc21 (stereo not drawn),1%,?,18µM*,22%,.,4%
COc1ccccc1/C=C1/C(=O)N(c2cc(C)cc(C)c2)C(c2cccc([N+](=O)[O-])c2)S1(=O)=O (stereo not drawn),0%,i,11µM*,-14%,i,-1%
CC(C)c1ccc(NC(=O)CS(=O)(=O)c2cccc3nsnc23)cc1,.,i,25µM*,?,i,.
O=C1CC(c2cc(Br)ccc2F)c2cc3c(cc2N1)CCC3 (stereo not drawn),0%,i,-24%,4.5µM*,i,-2%
COC(=O)c1cc2c(cc1NC(=O)c1c(C)nn(-c3ccc(C)cc3)c1-n1cccc1)OCO2,.,i,-5%,.,i,.
CCc1ccc2nc(N(Cc3cccnc3)C(=O)c3cccs3)sc2c1,.,i,32µM*,.,i,.
CCN(c1cccc(C)c1)C(CNS(=O)(=O)c1ccccc1)c1ccccc1 (stereo not drawn),.,i,23%,.,i,.
CCCC1CCC2(CCCN2CCOC(=S)Nc2ccccc2)CC1 (stereo not drawn),.,.,.,.,i,.
O=C(Cc1ccccc1)Nc1cc(C(=O)c2ccccc2)ccc1N1CCOCC1,2%,i,13µM*,.,i,-1%
CN(C)c1ccc(/C=C/c2nc3ccccc3s2)c(Cl)c1,.,.,.,-15%,.,.
COc1cccc(NC(=O)c2ccccc2)c1,-9%,i,28%,-3%,i,33%
CCC(=O)Oc1ccc(-c2nc3ccccc3c(=O)o2)cc1,.,i,4µM*,.,i,.
Cc1oc2ncn(CC(C)C)c(=O)c2c1C(=O)Nc1cc(F)ccc1F,.,i,17%,.,i,.
CC(C)CC(c1nnnn1Cc1cccs1)N1CCN(c2nc3ccccc3s2)CC1 (stereo not drawn),?,i,?,27%,i,7%
Cc1cc(C)c(NS(=O)(=O)c2ccc(-c3coc(C)n3)cc2)c(C)c1,.,i,30%,0%,i,.
Cn1c(NCC(O)c2ccccc2)nc2c1c(=O)n(Cc1ccc(Cl)cc1)c(=O)n2C (stereo not drawn),10%,i,-14%,-5%,i,12%
Clc1ccc(OCc2nnc(-c3ccccc3Br)o2)cc1,7%,i,6%,12%,i,11%
O=C(Cc1cccs1)N/N=C\c1ccccc1,.,.,.,.,i,.
O=C(Cc1ccccc1)Nc1ccccc1Sc1ccccc1,10%,i,24%,-1%,.,?
CCCCOC(=O)c1ccc(OC(=O)c2cccnc2)cc1,-5%,i,13µM*,4%,i,-1%
Cc1cccc(N2CCN(C(=O)CCCn3ncn4c(cc5occc54)c3=O)CC2)c1C,.,i,16µM*,.,i,.
CCN1CCOC(=O)C1CC(=O)Nc1cccc(OC)c1 (stereo not drawn),.,i,?,.,i,.
CCCOc1ccc(F)cc1-c1cc(C(=O)NCc2ccccc2)[nH]n1,.,i,?,0%,i,.
Cc1ccc(C)c(S(=O)(=O)N2CCN(C(=O)Cc3sc(C)nc3-c3ccc(F)cc3)CC2)c1,.,i,18%,16µM*,.,.

# Screens as filed in PubChem BioAssay.
